Source: PubChem (National Center for Advancing Translational Sciences (NCATS))
Rows were chosen to be rich in hits. Some 8.3% of all compounds tested hit in one or more screens of this group.
FBPA Giardia inh: qHTS Assay for Inhibitors of Fructose-1,6-bisphosphate Aldolase from Giardia Lamblia. Potency, µM (top dose mostly 59.6 µM), inactives show at the highest dose activity, negative = inhibition, hits mostly inhibitors. 290,000 compounds, 0.71% hits. purified Giardia FBPA. A8B2U2; also: potency is read from the fitted curve at half-maximal effect; nearly all actives have a fitted effect of over 55% in size
Target sequence (A8B2U2 whole entry, looked up): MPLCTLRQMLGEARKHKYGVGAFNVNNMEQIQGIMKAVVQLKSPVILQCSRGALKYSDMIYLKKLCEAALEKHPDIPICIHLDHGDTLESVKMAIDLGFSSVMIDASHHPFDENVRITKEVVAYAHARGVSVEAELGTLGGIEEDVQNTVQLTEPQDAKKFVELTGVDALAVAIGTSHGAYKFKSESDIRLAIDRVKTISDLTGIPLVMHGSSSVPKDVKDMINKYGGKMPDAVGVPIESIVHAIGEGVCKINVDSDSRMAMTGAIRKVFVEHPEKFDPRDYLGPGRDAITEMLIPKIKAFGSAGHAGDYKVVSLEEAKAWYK
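Giardia FBPA (40 nM reagent) was preincubated 10 min at RT with compound (up to 57.5 uM final), then substrate plus GAPDH/TPI/NAD/arsenate coupling system with diaphorase/resazurin was added; resorufin fluorescence (525/598 nm) was read after 20 min.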
MARV entry inh: qHTS for inhibitors of binding or entry into cells for Marburg Virus; Marburg virus pseudotyped entry inhibition, cell reporter; Potency, µM (series often up to 37.8 µM), without a hit: at the top dose activity change, negative = inhibition, usual class: inhibitors; 300,000 compounds, 1.8% hits; AID 540276, 2011; calls by dose curve; tested in HEK293 cells; also: potency is read from the fitted curve at half-maximal effect
HCV inhibitor: qHTS Assay for Inhibitors of Hepatitis C Virus (HCV); Huh7.5.1 HCVcc-Cre infection, luciferase reporter, 44 h; Potency, µM (series often up to 41.8 µM), for the others: at the highest dose activity change, negative = inhibition, hits mostly inhibitors; AID 651820, 2012; 340,000 compounds, 3.4% hits; also: potency is read from the fitted curve at half-maximal effect
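Infectious HCVcc-Cre (~0.5 moi) was added to cells just after compound, with cells seeded 4 h earlier at 1,000 per well. Luciferase activity after 44 h culture reported infection; substrate was incubated 15 min at room temperature before reading.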
FMDV inh: High Throughput Screening for Foot and Mouth Disease Virus Antivirals. FMDV antiviral cell-based qHTS. Potency, µM (highest dose often 57.9 µM), for the others: at the highest dose activity change, negative = inhibition, actives largely listed as inhibitors. 410,000 compounds, 1.2% hits; calls by dose curve; tested in HEK293T cells; also: read-out not given here; potency is read from the fitted curve at half-maximal effect; nearly all actives have a fitted effect of over 45% in size
HCMV antiviral: qHTS Assay for inhibitors of the human cytomegalovirus (HCMV). 410,000 compounds, 4.5% hits. AID 1259415, 2018. activity change, negative = inhibition, % at 57.5 µM. HFF cells, HCMV-luciferase reporter, 72 h; active compounds read low; in the data active = activity change below about -60%; inconclusive = no clear call, values can overlap the other calls; inactive = above about -39%
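Screen run at 2 compound doses on HFFs infected with reporter HCMV, MOI 1 PFU/cell. Luciferase activity from cell lysates at 72 h post infection gave inhibition relative to buffer-only and Salinomycin wells.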
Lassa entry inh: qHTS for Inhibitors of binding or entry into cells for Lassa Virus; 300,000 compounds, 1.2% hits; Lassa virus pseudotype entry inhibition, cell reporter; Potency, µM (titrated, usually from 37.9 µM), for inactives: top-dose activity change, negative = inhibition, most hits filed as inhibitors; calls by dose curve; tested in HEK293 cells; also: potency is read from the fitted curve at half-maximal effect; nearly all actives have a fitted effect of over 50% in size
Active calls of the source: *; ? = inconclusive; . = no result shown; + = active, no number; [ ] = remark or other dose. Unless noted, calls follow the shape of the dose curve; as a rule, active = well fitted curve in the direction sought with a large enough effect; inconclusive = small, poorly fitted or top-dose-only effect, or another doubt; inactive = no such curve, though single readings can be large; an effect the other way counts as inactive or inconclusive. % is scaled to controls: 0 for no effect and ±100 for the full control effect.

SMILES | FBPA Giardia inh | MARV entry inh | HCV inhibitor | FMDV inh | HCMV antiviral | Lassa entry inh
CCOCCCNC(=O)/C(C#N)=C/c1ccc(Cl)c([N+](=O)[O-])c1 | -10% | ? | ? | ? | -102* | 2%
O=C(CN1CCN(C(=O)c2ccco2)CC1)Nc1ccc(Cl)c(S(=O)(=O)N2CCOCC2)c1 | -7% | 5%[46.1 µM] | -10% | -19% | -37 | -2%
Cc1nnc(SCC(=O)N2c3ccccc3C(C)(c3ccccc3)CC2(C)C)s1 (centres undefined) | -2% | ? | ? | 40µM* | -62* | ?
COc1ccc(/C=N/Nc2snc(SC)c2C#N)cc1OC | . | ? | ? | -2% | 82 | 6.3µM*
Cc1ccc(NC(=O)C2CCN(S(=O)(=O)c3cccs3)CC2)cc1 | 0% | ? | 2% | -19% | -28 | ?
Cc1ccc(-n2nc3c(=O)n(C(C)C(=O)NCc4ccco4)nc(C)c3c2C)cc1 (centres undefined) | 0% | . | 0% | -13% | -26 | 10%[46.1 µM]
COc1ccc(C(CC(=O)O)c2ccc3c(c2)OCO3)cc1 (centres undefined) | 11% | -14% | 35% | -4% | 64 | -8%
CN1C2CCC1CC(NC(=O)c1nn(C)c3ccccc13)C2 (centres undefined) | 0% | 12% | . | . | . | .
COC(=O)[C@@H]1CCCN1Cc1ccc2c(c1)CN(Cc1nccs1)CCO2 | . | . | . | 0% | . | .
Cc1cccc(N2CCN(C(=O)c3cc4c(=O)n(C)c5ccccc5c4s3)CC2)c1C | . | -1%[46.1 µM] | . | -1% | 18 | 30%[46.1 µM]
CCn1c(C(=O)N2CCCC(C(=O)N3CCN(c4cc(C)ccc4C)CC3)C2)cc2sccc21 (centres undefined) | . | 0%[46.1 µM] | . | ? | -24 | .
CCCCCn1c(Sc2nc3ccccc3s2)nc2c1c(=O)[nH]c(=O)n2C | -14% | ? | 8.9µM* | . | 17 | ?
COC(=O)[C@H](Cc1ccccc1)NC(=O)O[C@H]1C(=O)c2cc(OC)ccc2O[C@@H]1c1ccc(OC)c(Br)c1 | 0% | . | . | . | . | .
CCOc1cccc(CC(=O)NCc2ccc3c(c2)CCN3C(=O)c2cccc(C)c2)c1OCC | . | ? | . | 14µM* | -67* | 11µM*
O=C(Nc1ccccc1)N1CCC2(CC1)CCN(C(=O)c1ccncc1)CC2 | -2% | . | . | -2% | . | .
CCCc1ccc(C(=O)O/N=C(\N)c2ccccn2)cc1 | 13% | 11µM* | 1% | 14µM* | -70* | 1.4µM*
O=C(CSc1nnc(NC(=O)c2cccc(Br)c2)s1)NCC1CCCO1 (centres undefined) | . | -7% | 9% | 28% | -98* | -15%
Cc1nn2c(c1-c1ccc(Cl)cc1)N=C(c1ccco1)CC2c1ccccc1 (centres undefined) | -8% | ? | 2.5µM* | -4% | ? | ?
COc1ccc(-n2nc(C(=O)N3CCCCC3)c3c4ccccc4n(C)c3c2=O)cc1Cl | . | -2%[46.1 µM] | . | ? | 2 | 4%[46.1 µM]
Cc1c(O)ccc2c(CN3CCOCC3)cc(=O)oc12 | 18% | . | 7% | -6% | + | .
CCOc1ccc(NC(=O)CSC2=Nc3ccccc3C3=NC(CCC(=O)NCc4cccs4)C(=O)N23)cc1 (centres undefined) | . | . | . | 0% | 0 | -22%[46.1 µM]
Cc1ccc2ccc[n+](Cc3ccccc3)c2c1 | . | . | ? | -10% | -82* | .
Cc1csc2ncnc(NNC(=O)c3ccc(Cl)cc3)c12 | -27% | ? | 7.9µM* | ? | -38 | ?
CC(=O)c1ccc(NC(=O)c2ccc3c(c2)N(Cc2cccc(Cl)c2)C(=O)c2ccccc2S3=O)cc1 (centres undefined) | . | . | . | -13% | -33 | -3%[46.1 µM]
O=C(Nc1cccc(F)c1)c1ccc(Br)o1 | -28%[89.2 µM] | ? | -10%[8.37 µM] | 52% | -97* | 4%
SMILES | FBPA Giardia inh | MARV entry inh | HCV inhibitor | FMDV inh | HCMV antiviral | Lassa entry inh
CS(=O)(=O)c1ccc(C(=O)OCC(=O)N2CCOCC2)cc1[N+](=O)[O-] | . | . | . | ? | -80* | .
O=C(O)CP(=O)(O)O | -15% | ? | 2%[8.37 µM] | -4% | 45 | ?
Cc1noc(C)c1CSCC(=O)Nc1cc(Cl)ccc1N1CCOCC1 | 12% | -13% | . | -18% | 0 | 1%
O=C1NC(=S)N/C1=C/c1ccc(-c2c(Br)cc([N+](=O)[O-])cc2Br)o1 | -1% | -6% | 8.9µM* | . | . | .
C=C(C)C(=O)C=CC=Cc1ccccc1 | . | -87%[14.2 µM] | . | . | . | ?
N/C(=N\c1nc(CSc2ccc(Cl)cc2)cc(=O)[nH]1)Nc1cccc2ccccc12 | 4% | ? | 6% | -9% | -73* | 2%
Cc1ccc(-c2cc(-c3ccccc3)c3c(N)c(S(C)(=O)=O)sc3n2)cc1 | 4% | -26% | -7% | -8% | 47 | 18%
COC(=O)CC(NC1CCN(c2nc(C)c3cc4c(cc3n2)CCC4)CC1)C(=O)OC (centres undefined) | . | . | . | -2% | . | .
COc1ccc(CNC(=O)c2ccc3c(=O)n(-c4ccccc4)c(=O)[nH]c3c2)cc1 | 8% | -12%[46.1 µM] | ? | 0% | . | ?
CC1CCN(C(=O)c2cc(Cl)ccc2NC(=O)c2ccco2)CC1 | 13% | -9%[46.1 µM] | -13% | 17% | -60* | .
Cn1ccnc1SCc1cn2cc(Br)ccc2n1 | -2% | 6.3µM* | 6% | -26% | -17 | ?
CCCCOc1ccccc1C(=O)Nc1nonc1-c1ccccc1 | . | 1%[46.1 µM] | . | -29% | -99* | 3%[46.1 µM]
O=C(CN1CCC(C(=O)c2ccc(F)cc2)CC1)NCc1ccccc1F | -5% | ? | 11µM* | ? | -8 | ?
Cc1cc(C)c(O)c(-c2n[nH]c3c2C(c2cccc(O)c2)N(Cc2ccco2)C3=O)c1 (centres undefined) | -14% | . | 11µM* | -20% | -28 | .
C[C@@H]1CCCN1[C@@H]1C[S+](=O)([O-])N[C@@H]1COCc1ccccc1 | . | . | . | . | . | 7%[46.1 µM]
CCOc1ccc(Cn2c(=O)sc3ccccc32)cc1OC | -1% | . | 10µM* | -30% | ? | .
O=C(O)c1ccccc1C(=O)Nc1cccc([N+](=O)[O-])c1 | 2% | . | 10% | -10% | 61 | .
c1ccc(CCSc2ncnc3nc[nH]c23)cc1 | -25% | ? | 13µM* | 24% | ? | -26%
